Data: PubChem BioAssay (Tox21)
Where “and” joins values, the source holds several entries; their conditions need not be identical. Equal entries are not always repeated. Some compounds were tested as several samples or in several runs, with calls that do not always agree. Calls of active or inactive are those of the source. Unless noted, calls come from the whole dose curve; as a rule, active = well fitted curve in the direction sought with a large enough effect in the repeat runs; inconclusive = weak or mixed curves; inactive = no such curve, though single readings can be large; an effect the other way counts as inactive or inconclusive.

Key:
[1] = qHTS assay to identify small molecule antagonists of the thyroid receptor (TR) signaling pathway (AID 743065); note: potency is the fitted concentration of half-maximal effect; nearly all actives have a fitted effect of over 55% in size
Method in brief: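 Antagonism measured as loss of luciferase signal in GH3 cells stably carrying a TRE-luciferase reporter, co-treated with compound and T3 (1 nM final) for 23.5 h at 37 C. Viability was read in the same well by CellTiter-Fluor.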

[2] = qHTS assay to identify small molecule antagonists of the estrogen receptor alpha (ER-alpha) signaling pathway using the BG1 cell line - cell viability counter screen (AID 743081);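 note: compound given together with 17beta-estradiol as the ER stimulus; nearly all actives have a fitted effect of over 45% in size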; note: potency is the fitted concentration of half-maximal effect
Aromatase (Homo sapiens) = Aromatase (Homo sapiens) (UniProt P11511); assay: qHTS assay to identify aromatase inhibitors (AID 743083); note: nearly all actives have a fitted effect of over 55% in size; note: potency is the fitted concentration of half-maximal effect
[3] = qHTS assay to identify aromatase inhibitors - cell viability counter screen (AID 743084);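 note: cells stimulated with testosterone during compound exposure; nearly all actives have a fitted effect of over 55% in size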; note: potency is the fitted concentration of half-maximal effect
[4] = qHTS assay to identify small molecule antagonists of the peroxisome proliferator-activated receptor gamma (PPARg) signaling pathway - cell viability counter screen (AID 743194); details: Potency: co-treated with 50 nM rosiglitazone unless noted; note: nearly all actives have a fitted effect of over 55% in size; note: potency is the fitted concentration of half-maximal effect
Method in brief: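 Viability was measured as CellTiter-Glo luminescence in GeneBLAzer PPARg UAS-bla HEK293H cells. These cells had been exposed 17 h at 37 C to compounds together with rosiglitazone at 50 nM final, with the beta-lactamase readout taken in the same wells.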

[5] = qHTS assay for small molecule agonists of the antioxidant response element (ARE) signaling pathway (AID 743202; active = well fitted activation curve with a large enough effect in the signal ratio in the repeat runs, not every such curve was filed as active; inconclusive = weak or mixed curves, or effect the other way; inactive = no such curve, though single readings can be large or run the other way; the % refers to the signal ratio; note: potency is the fitted concentration of half-maximal effect; for activation: % is set by controls: 0 for no effect and ±100 for the full control effect)
Method in brief: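 After 16 hours of compound treatment at 37 C, HepG2 cells with a stably integrated ARE-driven beta-lactamase reporter were loaded 2 hours at room temperature with LiveBLAzer B/G FRET substrate and fluorescence intensity measured.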

[6] = qHTS assay for small molecule activators of the heat shock response signaling pathway - cell viability counter screen (AID 743209); note: nearly all actives have a fitted effect of over 50% in size; note: potency is the fitted concentration of half-maximal effect
Method in brief: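 Viability of HSE-bla HeLa cells is measured with CellTiter-Glo in the wells already used for the reporter read. Compound exposure lasts 5 h at 37 C, and luminescence is read after 30 min at room temperature.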

[7] = qHTS assay for small molecule activators of the heat shock response signaling pathway (AID 743210; active = well fitted activation curve with a large enough effect in the signal ratio in the repeat runs, with a control signal flat, not every such curve was filed as active; inconclusive = weak or mixed curves; the % refers to the signal ratio; note: series mostly up to about 63 µM; % is set by controls: 0 for no effect and ±100 for the full control effect)
Method in brief: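 Compound exposure lasted 5 h at 37 C in HeLa cells carrying a heat-shock-element-driven beta-lactamase reporter. Read-out: fluorescence intensity after 2.5 h room-temperature loading with LiveBLAzer B/G FRET substrate.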

[8] = system: thyroid hormone receptor (rat, GH3 cells); assay: qHTS assay to identify small molecule agonists of the thyroid receptor (TR) signaling pathway (AID 743066; calls by dose curve; note: % is set by controls: 0 for no effect and ±100 for the full control effect)
[9] = qHTS assay to identify small molecule antagonists of the estrogen receptor alpha (ER-alpha) signaling pathway - cell viability counter screen (AID 743074; calls by dose curve;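 note: HEK293 cells carrying ER-alpha-UAS-bla reporter stimulated with 17beta-estradiol; nearly all actives have a fitted effect of over 45% in size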; note: potency is the fitted concentration of half-maximal effect)
[10] = molecular target: Estrogen receptor (Homo sapiens) (UniProt P03372); assay: qHTS assay to identify small molecule agonists of the estrogen receptor alpha (ER-alpha) signaling pathway (AID 743075; calls by dose curve;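 note: HEK293 GripTite cells with ER-alpha and UAS-driven beta-lactamase reporter; % is set by controls: 0 for no effect and ±100 for the full control effect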)
[11] = molecular target: Aryl hydrocarbon receptor (Homo sapiens) (UniProt P35869); assay: qHTS assay to identify small molecule that activate the aryl hydrocarbon receptor (AhR) signaling pathway (AID 743085); note: nearly all actives have a fitted effect of over 15% in size; note: potency is the fitted concentration of half-maximal effect
Method in brief: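 Stably transfected human liver carcinoma cells (HG2L7.5c1; 20 DRE-firefly luciferase) were incubated 5 h, dosed, and kept 24 h at 37C. Agonism was scored from increased luciferase luminescence.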

[12] = qHTS assay to identify small molecule that activate the aryl hydrocarbon receptor (AhR) signaling pathway - cell viability counter screen (AID 743086); note: nearly all actives have a fitted effect of over 45% in size; note: potency is the fitted concentration of half-maximal effect
Method in brief: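 Cytotoxicity counter screen: CellTiter-Fluor signal (30 min, 37 C) in 4000 HepG2 cells/well carrying the DRE-luciferase reporter, following 24 h compound exposure at 37 C.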

[13] = molecular target: Peroxisome proliferator-activated receptor gamma (Homo sapiens) (UniProt P37231); assay: qHTS assay to identify small molecule agonists of the peroxisome proliferator-activated receptor gamma (PPARg) signaling pathway (AID 743094; active = well fitted activation curve with a large enough effect in the signal ratio in the repeat runs, not every such curve was filed as active; inconclusive = weak or mixed curves, or effect the other way; inactive = no such curve, though single readings can be large or run the other way; the % refers to the signal ratio; note: potency is the fitted concentration of half-maximal effect)
Method in brief: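 Reporter activation was scored by fluorescence of cleaved LiveBLAzer B/G substrate (1 h, room temperature) in PPARg-bla HEK293H cells previously treated 17 h at 37C with DMSO-dissolved compounds.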

[14] = qHTS assay for small molecule agonists of the antioxidant response element (ARE) signaling pathway - cell viability counter screen (AID 743203; calls by dose curve; note: nearly all actives have a fitted effect of over 55% in size; note: potency is the fitted concentration of half-maximal effect)
Method in brief: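 Viability counter screen: stably transfected ARE-bla HepG2 line, 16 hrs compound exposure at 37C/5% CO2, ATP-based CellTiter-Glo luminescence measured in the reporter wells.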

[15] = qHTS assay to identify small molecule agonists of the peroxisome proliferator-activated receptor delta (PPARd) signaling pathway - cell viability counter screen (AID 743211); note: nearly all actives have a fitted effect of over 55% in size; note: potency is the fitted concentration of half-maximal effect
Method in brief: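 In the same wells used for beta-lactamase reporter measurement, cytotoxicity is scored by CellTiter-Glo. HEK293H PPARd-bla cells receive compound for 17 h at 37C following a 5 h settling period.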

[16] = molecular target: Peroxisome proliferator-activated receptor gamma (Homo sapiens) (UniProt P37231); assay: qHTS assay to identify small molecule antagonists of the peroxisome proliferator-activated receptor gamma (PPARg) signaling pathway (AID 743191; calls by dose curve; note: nearly all actives have a fitted effect of over 30% in size; note: potency is the fitted concentration of half-maximal effect)
Method in brief: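 Beta-lactamase reporter under UAS control in HEK293H PPARg-bla cells; compound treatment 17 h at 37C. Read-out: fluorescence intensity after 1 h room-temperature incubation with LiveBLAzer B/G FRET substrate.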

[17] = molecular target: Estrogen receptor (Homo sapiens) (UniProt P03372); assay: qHTS assay to identify small molecule antagonists of the estrogen receptor alpha (ER-alpha) signaling pathway (AID 743069; active = well fitted curve in the direction sought with a large enough effect in the signal ratio in the repeat runs, not every such curve was filed as active; inconclusive = weak or mixed curves, or effect the other way; inactive = no such curve, though single readings can be large or run the other way; the % refers to the signal ratio; note: potency is the fitted concentration of half-maximal effect)
Method in brief: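 Antagonist mode: compounds in DMSO were co-added with 17beta-estradiol to ER-alpha-bla HEK293 cells (2% charcoal-stripped serum) and left 18 h at 37C. Reporter inhibition was measured as FRET fluorescence after 2 h LiveBLAzer substrate at room temperature.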

[18] = qHTS assay to identify small molecule antagonists of the estrogen receptor alpha (ER-alpha) signaling pathway using the BG1 cell line (AID 743080; calls by dose curve;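 note: BG1 cells stimulated with 17beta-estradiol alongside compound; potency is the fitted concentration of half-maximal effect; nearly all actives have a fitted effect of over 25% in size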)
Method in brief: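 Endogenous full-length ER-alpha in BG1-Luc-4E2 cells drives a stably integrated 4×ERE luciferase gene; compounds were tested against 17beta-estradiol over 21.5 h, with luminescence and multiplexed viability fluorescence recorded.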

[19] = molecular target: Estrogen receptor (Homo sapiens) (UniProt P03372); assay: qHTS assay to identify small molecule agonists of the estrogen receptor alpha (ER-alpha) signaling pathway using the BG1 cell line (AID 743079); note: % is set by controls: 0 for no effect and ±100 for the full control effect; nearly all actives have a fitted effect of over 20% in size

Measured: Potency

Sequence of Peroxisome proliferator-activated receptor gamma (Homo sapiens) (P37231 whole entry, looked up): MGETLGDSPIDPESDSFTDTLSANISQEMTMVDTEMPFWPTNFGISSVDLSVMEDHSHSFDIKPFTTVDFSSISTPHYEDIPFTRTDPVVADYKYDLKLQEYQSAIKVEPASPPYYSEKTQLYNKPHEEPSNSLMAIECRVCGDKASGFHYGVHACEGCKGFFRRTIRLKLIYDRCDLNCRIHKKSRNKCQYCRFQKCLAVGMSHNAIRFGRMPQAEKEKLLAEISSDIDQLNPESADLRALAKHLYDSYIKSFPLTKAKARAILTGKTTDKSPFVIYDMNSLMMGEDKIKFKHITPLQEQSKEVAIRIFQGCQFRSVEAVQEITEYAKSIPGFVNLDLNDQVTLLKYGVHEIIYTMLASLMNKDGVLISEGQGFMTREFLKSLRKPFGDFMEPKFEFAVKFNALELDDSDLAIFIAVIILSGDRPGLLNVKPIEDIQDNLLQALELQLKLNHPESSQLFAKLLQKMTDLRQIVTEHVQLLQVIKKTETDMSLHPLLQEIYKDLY
Sequence of Aryl hydrocarbon receptor (Homo sapiens) (P35869 whole entry, looked up): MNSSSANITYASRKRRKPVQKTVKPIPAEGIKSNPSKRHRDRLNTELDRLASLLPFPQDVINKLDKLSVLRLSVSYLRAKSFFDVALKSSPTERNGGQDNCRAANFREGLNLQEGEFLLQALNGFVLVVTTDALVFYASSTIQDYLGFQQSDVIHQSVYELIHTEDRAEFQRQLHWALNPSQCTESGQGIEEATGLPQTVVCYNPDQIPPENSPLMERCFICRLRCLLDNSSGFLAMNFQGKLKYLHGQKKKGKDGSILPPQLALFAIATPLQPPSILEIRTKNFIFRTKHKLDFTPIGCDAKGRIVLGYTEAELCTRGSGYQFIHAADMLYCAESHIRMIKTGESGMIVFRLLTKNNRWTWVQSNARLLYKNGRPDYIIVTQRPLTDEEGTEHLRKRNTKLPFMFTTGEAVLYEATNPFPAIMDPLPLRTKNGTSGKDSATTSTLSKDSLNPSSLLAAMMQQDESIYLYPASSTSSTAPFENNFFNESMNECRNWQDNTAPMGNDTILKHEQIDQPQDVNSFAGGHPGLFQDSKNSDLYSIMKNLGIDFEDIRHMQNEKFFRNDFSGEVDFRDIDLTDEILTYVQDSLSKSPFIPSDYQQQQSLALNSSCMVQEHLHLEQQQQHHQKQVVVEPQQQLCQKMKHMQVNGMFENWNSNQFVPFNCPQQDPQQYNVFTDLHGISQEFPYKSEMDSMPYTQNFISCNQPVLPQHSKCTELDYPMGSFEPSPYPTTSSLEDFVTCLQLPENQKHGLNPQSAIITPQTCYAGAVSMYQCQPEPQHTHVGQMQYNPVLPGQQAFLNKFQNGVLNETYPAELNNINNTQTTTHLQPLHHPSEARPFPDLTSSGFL
Sequence of Aromatase (Homo sapiens) (P11511 whole entry, looked up): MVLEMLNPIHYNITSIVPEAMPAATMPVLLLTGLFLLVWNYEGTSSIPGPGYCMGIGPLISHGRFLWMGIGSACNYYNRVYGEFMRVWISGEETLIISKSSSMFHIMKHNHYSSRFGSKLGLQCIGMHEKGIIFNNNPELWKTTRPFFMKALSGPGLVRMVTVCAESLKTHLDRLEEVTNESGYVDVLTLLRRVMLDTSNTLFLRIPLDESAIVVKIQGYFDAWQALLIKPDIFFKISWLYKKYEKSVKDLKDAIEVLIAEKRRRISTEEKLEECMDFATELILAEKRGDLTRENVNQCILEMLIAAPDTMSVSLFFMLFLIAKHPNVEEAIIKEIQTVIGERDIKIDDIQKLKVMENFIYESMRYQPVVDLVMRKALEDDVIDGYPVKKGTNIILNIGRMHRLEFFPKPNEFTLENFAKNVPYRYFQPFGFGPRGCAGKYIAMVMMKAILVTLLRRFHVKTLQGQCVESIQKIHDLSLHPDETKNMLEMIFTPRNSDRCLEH
Sequence of Estrogen receptor (Homo sapiens) (P03372 whole entry, looked up): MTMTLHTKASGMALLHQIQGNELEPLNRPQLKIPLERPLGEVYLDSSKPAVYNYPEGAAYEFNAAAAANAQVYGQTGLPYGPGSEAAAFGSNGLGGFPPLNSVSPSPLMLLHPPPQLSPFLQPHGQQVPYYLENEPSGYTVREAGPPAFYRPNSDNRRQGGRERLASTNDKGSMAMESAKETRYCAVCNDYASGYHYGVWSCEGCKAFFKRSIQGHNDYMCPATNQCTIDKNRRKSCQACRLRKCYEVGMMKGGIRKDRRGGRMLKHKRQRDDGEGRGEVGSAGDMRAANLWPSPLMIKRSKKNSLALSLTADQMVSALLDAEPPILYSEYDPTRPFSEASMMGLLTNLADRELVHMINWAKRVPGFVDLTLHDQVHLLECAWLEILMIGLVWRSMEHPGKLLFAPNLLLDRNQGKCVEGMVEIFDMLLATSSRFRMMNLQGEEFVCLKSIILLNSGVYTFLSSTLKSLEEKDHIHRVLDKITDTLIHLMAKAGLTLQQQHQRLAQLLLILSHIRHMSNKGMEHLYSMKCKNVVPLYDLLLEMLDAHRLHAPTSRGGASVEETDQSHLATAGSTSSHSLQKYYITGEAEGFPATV

O=c1[nH]c2ccccc2n1CCCN1CCC(n2c(=O)[nH]c3cc(Cl)ccc32)CC1
active: [1] 26.6 µM
inactive: [2] | Aromatase (Homo sapiens) | [3] | [4] | [5] | [6] | [7]

Nc1ccccc1C(=O)OC/C=C/c1ccccc1
active: [11] 61.3 µM | [14] 68.7 µM | [15] 39 µM
inactive: [8] | [9] | [10] | [2] | Aromatase (Homo sapiens) | [3] | [12] | [13]

CSCCCN=C=S
active: [6] 43.6 µM
inactive: [8] | [9] | [2] | [11] | [12]

CN(C)CCc1c[nH]c2cccc(O)c12
inactive: [8] | [9] | [3] | [11] | [12] | [13] | [16] | [4] | [14] | [6] | [15]

CC(C)[C@H](C(=O)O[C@H](C#N)c1cccc(Oc2ccccc2)c1)c1ccc(Cl)cc1
inactive: [8] | [9] | [2] | Aromatase (Homo sapiens) | [3] | [11] | [12] | [4] | [5] | [6] | [15]

Oc1c(Br)c(Br)c(Br)c(Br)c1Br
inactive: [10] | [2] | [12] | [6]
active: [4] 49.3 µM

CN(C)c1ccc(N=Nc2ccccc2)cc1
active: [2] 61.2 µM | [3] 54.5 µM | [11] 27.3 µM | [5] 8.64 µM
inactive: [8] | [9] | [4] | [14] | [6] | [15]

CCC[CH2][Sn]([CH2]CCC)([CH2]CCC)[O]C(=O)c1ccccc1
active: [17] 9.77 µM [cytotoxic] | [9] 1.74 µM | [18] 344 nM | [2] 1.72 µM | Aromatase (Homo sapiens) 2.17 µM | [3] 1.54 µM | [12] 2.73 µM | [4] 0.49 µM | [14] 0.273 µM | [15] 0.616 µM
inactive: [11]

CC(=O)[O-].CC(=O)[O-].O.O.[Cd+2]
active: [9] 43 µM | [3] 42.7 µM | [12] 2.69 µM | [4] 0.682 µM | [14] 0.214 µM | [15] 0.765 µM
inactive: [8] | [2] | [11]

CC(C)N1C(=O)N(c2ccccc2)CSC1=NC(C)(C)C
inactive: [9] | [10] | [2] | [11] | [12]
active: [17] 49 µM [inconclusive]

CN(C)C(=S)[S-].CN(C)C(=S)[S-].[Cu+2]
inactive: [11]
active: [9] 6.7 µM | [2] 1.49 µM | Aromatase (Homo sapiens) 1.49 µM | [3] 1.87 µM | [12] 8.36 µM | [4] 2.12 µM | [5] 1.49 µM | [15] 0.946 µM

CCCCCCCCCCCCCCCC[n+]1ccccc1
inactive: [10] | [11]
active: [9] 22.9 µM and 24.5 µM and 43 µM | [18] 21.1 µM and 18 µM and 15.4 µM | Aromatase (Homo sapiens) 7.7 µM [middle of 4 runs] | [3] 32 µM and 54.5 µM and 60.3 µM | [4] 26.6 µM [middle of 4 runs] | [14] 26.9 µM [middle of 4 runs] | [15] 23.7 µM [middle of 4 runs]

CC(Cc1ccc(C(C)(C)C)cc1)CN1C[C@@H](C)O[C@@H](C)C1 (stereo partly drawn)
inactive: [8] | [9] | [2] | [11] | [12] | [13] | [6] | [7]
active: [4] 49 µM

O=c1[nH]c2ccccc2n1C1CCN(CCCC(c2ccc(F)cc2)c2ccc(F)cc2)CC1
inactive: [10] | [11] | [12] | [13]
active: [9] 26.8 µM and 54.9 µM | [2] 54.5 µM | [3] 54.5 µM | [16] 34.7 µM | [4] 24.5 µM [setting not given] | [14] 24.3 µM and 33.5 µM | [6] 24.5 µM and 13.3 µM | [15] 24.5 µM and 29.8 µM
inactive and 30.6 µM (active): Aromatase (Homo sapiens)

COc1cc(N)c(Cl)cc1C(=O)NC1CN2CCC1CC2 (stereo not drawn)
not listed: [1] | [6] | [10] | [16] | [17] | [18] | [19]
inactive: all other assays above

O=C(O)C1C2CCC(O2)C1C(=O)O (stereo not drawn)
inactive: [8] | [9] | [2] | [12] | [4] | [14] | [6] | [7] | [15]

O=c1c(C2CC(c3ccc(-c4ccc(Br)cc4)cc3)Cc3ccccc32)c(O)sc2ccccc12 (stereo not drawn)
active: [4] 13.3 µM | [14] 33.5 µM | [15] 29.8 µM

C=CC(=O)OCCCCOC(=O)C=C
active: Aromatase (Homo sapiens) 43.3 µM | [3] 48.6 µM | [13] 9.77 µM | [5] 27.3 µM | [6] 5.49 µM | [15] 49 µM
inactive: [9] | [10] | [19] | [11] | [12]

CC(C)(O)c1cnn2c(-c3ccc(F)c(-c4c(F)cccc4C#N)c3)cnc2n1
inactive: [8] | [9] | [2] | [3] | [11] | [12] | [4] | [6]
active: Aromatase (Homo sapiens) 54.5 µM
